From the supplement of paper PMC11732987, “Enantioselective OTUD7B fragment discovery through chemoproteomics screening and high-throughput optimisation” (Communications Chemistry, 2025)

How the values were obtained:
Assay in all cases: log2 ratio of Biotin-Ahx-Ub-VS probe labelling (fragment/DMSO); higher = less target engagement (more negative = stronger competition), active = hit call of the paper (q ≤ 0.05, log2 ratio ≤ -1)
Conditions in all cases: compound concentration: 200 uM; treatment time: 3 h
ALG13 = molecular target: T1, ALG13 (UniProt Q9NP73)
T1 sequence (whole entry): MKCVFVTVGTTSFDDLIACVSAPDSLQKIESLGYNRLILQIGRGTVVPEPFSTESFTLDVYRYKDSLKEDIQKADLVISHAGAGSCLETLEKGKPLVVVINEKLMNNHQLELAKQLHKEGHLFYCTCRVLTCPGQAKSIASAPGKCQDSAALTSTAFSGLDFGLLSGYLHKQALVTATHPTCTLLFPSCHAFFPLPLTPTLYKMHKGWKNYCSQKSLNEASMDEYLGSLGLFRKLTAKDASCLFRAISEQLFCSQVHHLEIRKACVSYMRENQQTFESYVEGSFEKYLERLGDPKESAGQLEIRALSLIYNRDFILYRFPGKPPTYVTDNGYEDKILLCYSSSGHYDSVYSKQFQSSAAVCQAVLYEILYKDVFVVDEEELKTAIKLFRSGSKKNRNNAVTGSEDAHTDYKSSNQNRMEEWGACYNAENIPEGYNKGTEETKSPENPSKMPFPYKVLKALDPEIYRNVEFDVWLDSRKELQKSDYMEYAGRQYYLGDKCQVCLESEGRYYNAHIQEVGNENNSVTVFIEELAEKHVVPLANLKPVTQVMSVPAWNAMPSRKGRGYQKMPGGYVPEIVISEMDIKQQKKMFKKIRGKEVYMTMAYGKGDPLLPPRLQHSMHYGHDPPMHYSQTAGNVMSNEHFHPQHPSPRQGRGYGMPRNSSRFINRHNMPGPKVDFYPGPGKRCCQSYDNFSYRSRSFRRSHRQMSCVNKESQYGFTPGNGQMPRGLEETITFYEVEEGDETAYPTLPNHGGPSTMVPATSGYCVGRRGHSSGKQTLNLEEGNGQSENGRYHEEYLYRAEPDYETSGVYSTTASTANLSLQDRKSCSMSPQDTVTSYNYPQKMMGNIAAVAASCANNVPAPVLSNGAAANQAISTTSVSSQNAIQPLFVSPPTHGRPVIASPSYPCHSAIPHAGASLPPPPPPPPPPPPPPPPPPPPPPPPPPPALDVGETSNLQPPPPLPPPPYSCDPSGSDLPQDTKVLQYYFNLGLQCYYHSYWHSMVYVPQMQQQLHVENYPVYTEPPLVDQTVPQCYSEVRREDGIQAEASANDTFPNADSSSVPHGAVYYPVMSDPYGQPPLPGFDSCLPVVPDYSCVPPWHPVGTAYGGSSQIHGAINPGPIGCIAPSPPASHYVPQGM
How it was run: (§1)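 Global-median-normalised Spectronaut label-free quantities were compared by unpaired t-test, and values are average log2 ratios of fragment over vehicle. Only proteins with ≥2 unique peptides were used. HEK293T lysate (495 µg per sample) was treated in triplicate with fragment at 200 µM or vehicle for 3 h and then with Biotin-Ahx-Ub-VS at 0.5 µM final for 1 h. Labelled DUBs were then NeutrAvidin-enriched, digested with LysC and trypsin, and run by diaPASEF LC-MS/MS.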

ATXN3 = ATXN3 (UniProt P54252)
Sequence of ATXN3 (P54252 whole entry): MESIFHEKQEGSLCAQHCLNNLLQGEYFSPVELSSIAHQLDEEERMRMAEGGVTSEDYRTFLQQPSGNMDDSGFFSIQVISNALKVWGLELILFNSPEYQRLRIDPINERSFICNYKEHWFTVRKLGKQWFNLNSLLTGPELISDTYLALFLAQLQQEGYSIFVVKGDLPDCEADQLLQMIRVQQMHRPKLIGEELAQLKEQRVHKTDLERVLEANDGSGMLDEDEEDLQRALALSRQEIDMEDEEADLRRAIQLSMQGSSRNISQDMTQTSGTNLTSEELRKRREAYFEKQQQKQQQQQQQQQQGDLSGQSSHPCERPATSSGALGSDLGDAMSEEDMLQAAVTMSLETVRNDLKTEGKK
How it was run: as §1

BAP1 = molecular target: T2, BAP1 (UniProt Q92560)
T2 sequence (whole entry): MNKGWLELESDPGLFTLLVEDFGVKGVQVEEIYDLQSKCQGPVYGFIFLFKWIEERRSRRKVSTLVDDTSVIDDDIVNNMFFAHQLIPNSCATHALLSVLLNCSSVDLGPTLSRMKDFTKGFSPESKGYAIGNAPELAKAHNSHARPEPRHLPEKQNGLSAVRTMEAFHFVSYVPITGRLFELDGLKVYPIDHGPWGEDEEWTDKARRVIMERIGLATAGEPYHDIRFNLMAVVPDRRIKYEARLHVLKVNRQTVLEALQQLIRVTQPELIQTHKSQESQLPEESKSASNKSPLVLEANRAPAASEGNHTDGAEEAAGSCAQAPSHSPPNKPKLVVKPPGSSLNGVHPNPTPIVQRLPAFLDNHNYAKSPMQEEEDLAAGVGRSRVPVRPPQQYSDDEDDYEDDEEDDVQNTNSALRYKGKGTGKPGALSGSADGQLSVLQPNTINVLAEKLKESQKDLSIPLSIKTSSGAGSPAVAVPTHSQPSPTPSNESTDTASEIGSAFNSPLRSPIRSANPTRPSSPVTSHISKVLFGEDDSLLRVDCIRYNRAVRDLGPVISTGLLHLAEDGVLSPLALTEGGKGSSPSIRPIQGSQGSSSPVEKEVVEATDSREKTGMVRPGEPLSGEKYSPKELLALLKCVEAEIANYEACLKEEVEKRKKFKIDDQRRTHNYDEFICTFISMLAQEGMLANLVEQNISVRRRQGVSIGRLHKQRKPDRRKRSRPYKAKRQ
How it was run: as §1

EIF3F = EIF3F (UniProt O00303)
Sequence of EIF3F (O00303 whole entry): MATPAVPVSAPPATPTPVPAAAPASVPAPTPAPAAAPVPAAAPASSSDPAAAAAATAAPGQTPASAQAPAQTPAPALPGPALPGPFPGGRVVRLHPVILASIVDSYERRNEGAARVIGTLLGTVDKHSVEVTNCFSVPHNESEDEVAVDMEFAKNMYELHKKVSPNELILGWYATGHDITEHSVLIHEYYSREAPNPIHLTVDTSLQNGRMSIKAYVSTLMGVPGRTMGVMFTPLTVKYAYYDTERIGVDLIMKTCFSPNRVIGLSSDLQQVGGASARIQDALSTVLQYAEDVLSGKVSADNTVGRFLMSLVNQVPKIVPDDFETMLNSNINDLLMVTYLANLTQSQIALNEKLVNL
How it was run: as §1

EIF3H = EIF3H (UniProt O15372)
Sequence of EIF3H (O15372 whole entry): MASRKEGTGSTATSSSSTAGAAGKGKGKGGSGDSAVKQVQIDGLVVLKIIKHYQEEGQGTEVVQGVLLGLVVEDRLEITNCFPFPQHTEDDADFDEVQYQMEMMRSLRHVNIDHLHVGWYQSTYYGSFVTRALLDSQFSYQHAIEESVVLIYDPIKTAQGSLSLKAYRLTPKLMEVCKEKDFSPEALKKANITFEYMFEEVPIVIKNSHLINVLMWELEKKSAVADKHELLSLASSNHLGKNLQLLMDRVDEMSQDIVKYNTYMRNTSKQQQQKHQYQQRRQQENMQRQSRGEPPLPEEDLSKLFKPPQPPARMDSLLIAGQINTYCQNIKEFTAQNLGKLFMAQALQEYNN
How it was run: as §1

FAM105A = molecular target: T3, FAM105A (UniProt Q9NUU6)
T3 sequence (whole entry): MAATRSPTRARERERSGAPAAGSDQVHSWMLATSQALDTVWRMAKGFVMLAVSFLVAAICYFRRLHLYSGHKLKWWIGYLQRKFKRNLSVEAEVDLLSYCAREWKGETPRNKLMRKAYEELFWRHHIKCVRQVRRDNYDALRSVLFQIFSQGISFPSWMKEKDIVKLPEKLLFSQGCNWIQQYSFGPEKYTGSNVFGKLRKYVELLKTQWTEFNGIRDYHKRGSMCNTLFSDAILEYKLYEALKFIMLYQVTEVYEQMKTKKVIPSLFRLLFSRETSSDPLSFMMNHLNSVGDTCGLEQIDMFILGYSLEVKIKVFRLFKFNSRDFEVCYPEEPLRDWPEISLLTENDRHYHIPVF
How it was run: as §1

OTUB1 = OTUB1 (UniProt Q96FW1)
Sequence of OTUB1 (Q96FW1 whole entry): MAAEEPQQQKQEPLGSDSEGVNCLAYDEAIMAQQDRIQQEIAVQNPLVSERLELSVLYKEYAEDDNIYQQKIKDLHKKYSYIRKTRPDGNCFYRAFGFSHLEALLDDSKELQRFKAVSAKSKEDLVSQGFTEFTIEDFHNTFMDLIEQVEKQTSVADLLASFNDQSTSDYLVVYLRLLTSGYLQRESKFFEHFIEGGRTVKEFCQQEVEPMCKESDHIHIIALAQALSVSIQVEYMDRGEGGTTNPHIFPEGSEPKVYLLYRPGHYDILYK
How it was run: as §1

OTUD4 = molecular target: T4, OTUD4 (UniProt Q01804)
T4 sequence (whole entry): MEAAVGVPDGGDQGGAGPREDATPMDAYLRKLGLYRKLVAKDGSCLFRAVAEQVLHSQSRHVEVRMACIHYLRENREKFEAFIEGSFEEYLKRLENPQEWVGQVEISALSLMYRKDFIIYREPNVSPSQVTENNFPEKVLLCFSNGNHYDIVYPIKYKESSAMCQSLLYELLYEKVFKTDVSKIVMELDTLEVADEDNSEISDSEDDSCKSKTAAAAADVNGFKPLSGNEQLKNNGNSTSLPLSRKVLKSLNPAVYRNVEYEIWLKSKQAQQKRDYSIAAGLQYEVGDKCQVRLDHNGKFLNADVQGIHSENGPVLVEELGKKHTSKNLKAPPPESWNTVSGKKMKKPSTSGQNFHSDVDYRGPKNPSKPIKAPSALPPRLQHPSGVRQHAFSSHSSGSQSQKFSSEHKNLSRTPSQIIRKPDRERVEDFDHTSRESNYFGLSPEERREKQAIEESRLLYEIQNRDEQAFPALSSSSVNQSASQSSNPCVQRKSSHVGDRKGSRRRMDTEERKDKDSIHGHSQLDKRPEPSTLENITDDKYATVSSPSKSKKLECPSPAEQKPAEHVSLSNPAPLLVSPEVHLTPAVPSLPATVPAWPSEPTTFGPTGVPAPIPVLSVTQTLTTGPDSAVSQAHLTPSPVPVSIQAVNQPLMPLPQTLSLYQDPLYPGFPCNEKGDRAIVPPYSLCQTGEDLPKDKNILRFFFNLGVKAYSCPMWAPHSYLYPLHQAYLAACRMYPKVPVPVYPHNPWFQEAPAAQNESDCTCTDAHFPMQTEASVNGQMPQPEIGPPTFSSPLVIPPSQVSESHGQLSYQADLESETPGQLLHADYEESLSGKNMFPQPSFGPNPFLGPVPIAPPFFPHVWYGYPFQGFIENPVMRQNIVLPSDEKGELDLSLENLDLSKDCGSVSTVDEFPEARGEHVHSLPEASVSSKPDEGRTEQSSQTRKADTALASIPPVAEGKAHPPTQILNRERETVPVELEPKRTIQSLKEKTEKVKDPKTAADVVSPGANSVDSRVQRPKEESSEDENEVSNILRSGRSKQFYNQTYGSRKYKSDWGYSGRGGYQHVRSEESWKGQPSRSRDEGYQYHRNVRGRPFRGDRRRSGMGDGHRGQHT
How it was run: as §1

OTUD5 = molecular target: T5, OTUD5 (UniProt Q96G74)
T5 sequence (whole entry): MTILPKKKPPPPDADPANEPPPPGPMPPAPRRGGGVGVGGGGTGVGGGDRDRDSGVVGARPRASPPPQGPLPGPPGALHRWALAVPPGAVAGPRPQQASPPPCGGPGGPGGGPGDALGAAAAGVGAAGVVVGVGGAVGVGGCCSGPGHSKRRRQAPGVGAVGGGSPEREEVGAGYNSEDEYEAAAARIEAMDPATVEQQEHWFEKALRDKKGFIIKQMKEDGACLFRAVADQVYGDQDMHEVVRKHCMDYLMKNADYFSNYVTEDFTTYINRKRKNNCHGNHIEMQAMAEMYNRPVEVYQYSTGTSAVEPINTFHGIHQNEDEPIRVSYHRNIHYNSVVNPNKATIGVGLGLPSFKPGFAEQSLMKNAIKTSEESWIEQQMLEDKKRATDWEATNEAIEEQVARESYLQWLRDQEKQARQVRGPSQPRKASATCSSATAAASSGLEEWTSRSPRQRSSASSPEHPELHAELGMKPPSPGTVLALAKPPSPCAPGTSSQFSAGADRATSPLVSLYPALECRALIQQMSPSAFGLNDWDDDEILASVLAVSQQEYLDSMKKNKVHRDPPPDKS
How it was run: as §1

Measured: log2 ratio of Biotin-Ahx-Ub-VS probe labelling

O=C(CCl)N[C@H]1CCS(=O)(=O)c2ccccc21
active: BAP1 -2.12 | OTUD4 -1.08
inactive: ALG13 -0.0339 | ATXN3 -0.224 | EIF3F -0.052 | EIF3H 0.251 | FAM105A -0.522 | OTUB1 0.161 | OTUD5 -0.117
